# Data published in PubChem BioAssay AID697 (Columbia University Molecular Screening Center, 2007).
# Screen size: about 96,000 compounds; about 100 (0.1%) were called active. Many of the other results were omitted from the sample, so actives are more common in it than they were. A number with no mark means an inactive call.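 The calls were made as follows: active = activation at 2 µM above a set limit, the mean plus 5 SD (cut at about 37% in these data); inactive = the rest.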
# Target: Tyrosine-protein phosphatase non-receptor type 22 (Homo sapiens) (UniProt Q9Y2R2)
# Sequence (Q9Y2R2 whole entry, looked up): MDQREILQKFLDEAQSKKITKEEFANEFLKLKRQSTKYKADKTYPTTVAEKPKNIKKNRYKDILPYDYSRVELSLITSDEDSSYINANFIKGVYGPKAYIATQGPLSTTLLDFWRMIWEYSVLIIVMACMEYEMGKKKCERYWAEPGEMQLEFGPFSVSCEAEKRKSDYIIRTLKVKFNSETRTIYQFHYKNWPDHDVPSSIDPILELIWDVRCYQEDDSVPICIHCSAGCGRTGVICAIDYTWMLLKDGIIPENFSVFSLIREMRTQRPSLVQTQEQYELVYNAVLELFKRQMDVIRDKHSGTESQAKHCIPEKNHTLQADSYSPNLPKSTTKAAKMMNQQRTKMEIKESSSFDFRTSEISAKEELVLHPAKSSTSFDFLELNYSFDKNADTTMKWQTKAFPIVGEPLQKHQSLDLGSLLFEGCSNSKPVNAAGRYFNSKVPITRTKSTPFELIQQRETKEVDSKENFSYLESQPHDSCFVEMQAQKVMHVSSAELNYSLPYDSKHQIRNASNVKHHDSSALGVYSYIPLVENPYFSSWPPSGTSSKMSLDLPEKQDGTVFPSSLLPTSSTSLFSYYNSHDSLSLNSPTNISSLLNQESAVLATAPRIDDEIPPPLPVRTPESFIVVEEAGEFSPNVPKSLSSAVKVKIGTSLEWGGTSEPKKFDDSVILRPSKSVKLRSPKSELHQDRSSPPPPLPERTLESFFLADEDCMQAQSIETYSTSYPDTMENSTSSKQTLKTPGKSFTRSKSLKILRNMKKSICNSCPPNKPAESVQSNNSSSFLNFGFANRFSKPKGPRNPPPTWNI
# Assay: enhancers of human PTPN22 catalytic activity – biochemical, DiFMUP fluorescence, 2 µM, primary screen (AID 697)
# Settings: recombinant LYP, at 2 µM, hits give high values, 0 = plate median, 100 = signal doubled
row,Compound,activation
1,O=C(NC1CCCCC1)c1ccc(CNc2c(N3CCOCC3)c(=O)c2=O)cc1,10.2%
2,CCCCN(CC)CCNC(=O)c1[nH]c(C)c(C(C)=O)c1C,1.3%
3,COc1ccccc1C(=O)Nc1ccc(NC(=O)c2ccco2)c(C)c1,7.2%
4,COc1ccccc1CNS(=O)(=O)c1ccc(C)cc1,-13.5%
5,COC(=O)c1ccccc1Sc1c(/C=N/OCc2ccc(Cl)cc2)c(C(F)(F)F)nn1C,-3.5%
6,COc1cccc2cc(C(=O)N3CCN(C(=O)c4ccccc4)CC3)c(=O)oc12,17.4%
7,O=C(CCN1CCc2ccccc2C(O)(c2ccccc2)C1)c1ccc2c(c1)OCCO2 (stereo not drawn),-5.7%
8,CCOc1ccccc1C(=O)NC1CC2CCCC(C1)N2Cc1ccccc1 (stereo not drawn),-12.3%
9,CCSc1nnc(-c2cc3c(s2)-c2ccccc2CC3)o1,-3.7%
10,CC1(C)CC(=O)C=C(N2CCCC2)C1,-1.1%
11,CCn1nccc1C(=O)Nc1ccc(S(=O)(=O)NC23CC4CC(CC(C4)C2)C3)cc1,4.2%
12,COc1cc(/C=C2/C(=O)ON=C2C)ccc1OCc1ccccc1F,6.2%
13,CC1(C)OC(=O)N2CCc3ccccc3C21C (stereo not drawn),-7.1%
14,CCOc1ccc(-c2nc(C)sc2CC(=O)O)cc1,14.3%
15,O=C(Nc1ccccc1F)c1cc(S(=O)(=O)N2CCCCC2)cs1,-4.2%
16,C=CCn1c(Oc2ccc(C(=O)OC)cc2)nc2c1c(=O)n(C)c(=O)n2C,-3.9%
17,O=C(NCCCn1ccnc1)Nc1ccc(Cl)cc1Cl,0.8%
18,Cc1cccc(C)c1OC(=O)CSc1nnc(-c2ccccc2)o1,1.3%
19,CCOc1ccc(NC(=O)C2CC(=O)N=C(N)S2)cc1 (stereo not drawn),-0.7%
20,COc1cc(C(=S)N2CCOCC2)cc(OC)c1OC(=O)c1cc([N+](=O)[O-])cc([N+](=O)[O-])c1,-4.3%
21,CCSc1ccccc1C(=O)NCc1ccc(OC)cc1,-18.7%
22,O=C(Nc1ccc2nc3n(c(=O)c2c1)CCCCC3)c1ccccc1Cl,-2.7%
23,N#Cc1ccc(Oc2cc(C(F)(F)F)nc(-c3ccccn3)n2)cc1,-2.8%
24,FC(F)(F)c1cc(C(F)(F)F)c2ccc(N3CCN(c4ccccc4)CC3)nc2n1,2.8%
25,CCn1c(-c2ccoc2C)n[nH]c1=S,7.5%
26,O=C(Cn1c(-c2cscn2)nc2ccccc21)Nc1ccc(Cl)cc1,3%
27,COc1ccc(NC(=O)CC2COc3ccccc3O2)c(OC)c1 (stereo not drawn),0.8%

row,Compound,activation
1,N#CCCn1cnc2ccccc21,2%
2,Cc1ccc(NS(=O)(=O)c2c(C)[nH]c(=O)[nH]c2=O)cc1C,0.8%
3,Cc1ccccc1NC(=O)c1cc(S(=O)(=O)N2CCOCC2)cs1,38% (active)
4,O=C(CSCc1ccc([N+](=O)[O-])cc1)Nc1cccc(C(=O)Nc2ccccc2C(=O)O)c1,1.6%
5,FC(F)(F)c1cnc(Oc2ccccc2-c2nnc(-c3ccc(Cl)cc3)o2)c(Cl)c1,4.7%
6,CC1(C)CCc2nc(SCc3ccccc3)c(C#N)cc2C1,7.1%
7,Cc1ccc(S(=O)(=O)NC(=O)COc2ccccc2C)cc1,-2.9%
8,O=C(O)CSCc1ccc(C(=O)O)o1,-1.8%
9,CC(C)C(=O)Nc1cccc(NC(=S)NC(=O)C(c2ccccc2)c2ccccc2)c1,-14%
10,O=C(CN1CCN(c2ccc(Cl)cc2)CC1)N1CCCC1,-12%
11,CCn1c(O)c2ccc(C(=O)N=NC(=O)c3cccnc3)cc2c1O,0.7%
12,COc1ccc(OC)c(-n2nnnc2SCC(=O)Nc2cc(C)ccc2OC)c1,2.6%
13,CO/N=C/c1ccc(N2CCN(C(=O)c3cccc(Cl)c3)CC2)c([N+](=O)[O-])c1,-0.2%
14,O=S(=O)(c1cccc2nonc12)N1CCN(c2cccc(Cl)c2)CC1,8.3%
15,Cc1ccc(-n2c(=O)c(C#N)cc3c(=O)n4ccccc4nc32)cc1C,5.7%
16,Cc1ccn(C(CC(=O)c2ccc(Br)cc2)C(=O)O)n1 (stereo not drawn),-7.9%
17,O=C1OC(c2ccc(Cl)cc2)=N/C1=C\c1cccnc1,7.7%
18,CC(C)C(=O)NC(=S)Nc1ccccc1F,-2.4%
19,CCOC(=O)C(=CNc1cccc(C)n1)C(=O)OCC,6.8%
20,Cc1cc(C)c2c(-n3cccc3)c(C(=O)NNS(=O)(=O)c3ccc(F)cc3)sc2n1,-0.7%
21,O=C(Nc1ccc(Br)cc1)C1CCC(=O)N1Cc1ccccc1Cl (stereo not drawn),-2.1%
22,CCCCCOC(=O)c1ccc(N2C(=O)C3C4C=CC(C4)C3C2=O)cc1 (stereo not drawn),12.4%
23,COC(=O)CSc1nc2c(c(C3CC=CCC3)c1C#N)CCC2 (stereo not drawn),-5.9%
24,COC(=O)C1=C(C(=O)OC)C2(OC1c1ccc(Br)cc1)C(=O)c1ccccc1C2=O (stereo not drawn),-2.6%
25,OC(COc1ccc2ccccc2c1)Cn1cncn1 (stereo not drawn),-5.7%
26,Cc1ccc(S(=O)(=O)N2CCC(C(=O)NCC3CCCO3)CC2)cc1 (stereo not drawn),0.4%
